Common to all, as to assay: NCI-60 one-dose screen, 48 h (100 = growth as untreated, 0 = no growth, -100 = all killed)
Conditions in all cases: 10 µM unless noted

Assay [1] has as its system RPMI-8226 leukemia.
Assay [2] relates to OVCAR-8 ovarian.
The subject of assay [3] is OVCAR-5 ovarian.
Assay [4] relates to OVCAR-4 ovarian.
Assay [5] has as its system SK-OV-3 ovarian.
For assay [6], the system named is IGROV1 ovarian.
The test system of assay [7] is OVCAR-3 ovarian.
For assay [8], the system named is HS 578T breast.
Assay [9] concerns NCI/ADR-RES ovarian.
For assay [10], the system named is T-47D breast.

The structures appear in SMILES notation. The panel holds about 83,000 compounds, 20% with a hit somewhere; the sample as a whole holds those more often.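 Single-concentration screen, 48 h exposure, 96-well plates. Endpoint: percent growth. Below 10 = active.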 Values without a mark were called inactive. Activity calls are given as the source filed them.

Turning to `COc1cc(NC(=O)CCSc2nc3ccccc3c(=O)n2Cc2ccccc2)cc(OC)c1OC`, the growth in assay [1] is 56.9%; in assay [2], 79.3%; in [3], 91%; in assay [4] it was 63.4%; in [5], 99.3%; in assay [6] it was 99.4%. In addition, the growth was 88.1% in [7], 77.3% in assay [8], 82.1% in assay [9] and 78.1% in assay [10].

Regarding `COc1cc2nc(-c3cccc4cccnc34)nc(NC3CCN(Cc4ccccc4)CC3)c2cc1OC`, the growth is -48.7% (active) in [1]; -55% (active) in assay [2]; -90.6% (active) in assay [3]; -91.1% (active) in assay [4]; -74.7% (active) in [5]; -61.5% (active) in [6]. Further, the growth was -85.9% (active) in assay [7], -41.7% (active) in assay [8], 6.52% (active) in [9] and -64.4% (active) in assay [10].

Turning to `Nc1ccc(C2c3ccccc3Oc3ccccc32)cc1`, the growth in [1] was 94%; in [2], 102%; in [3], 101%; in assay [4], 105%; in assay [5], 98.3%; in assay [6] it was 91.8%. The growth was 96.4% in assay [7], 100% in assay [9] and 84.1% in [10].

As for `N#CC(C#N)=Cc1c(-c2ccccc2)[nH]c2ccccc12`, the growth in [1] is -24.8% (active); in [2] it was 32.4%; in assay [3], 75.3%; in [4], 65.7%; in assay [5], 25.3%; in assay [7], -27.5% (active). Besides, the growth was -1.19% (active) in assay [8], 16.2% in [9] and 38.6% in [10].

As to `COc1cc(C(=O)NN=C2c3ccccc3-c3ccccc32)cc(OC)c1OC`, the growth in assay [1] is 23%; in assay [2] it was 34.5%; in assay [3], 63.4%; in [4], 55.5%; in assay [5] it was 22.9%; in assay [6] it was 32.3%. Besides, the growth in assay [7] is -1.71% (active); in assay [8], 50.6%; in assay [9], 23.3%; in [10], 37.8%.

As to `COc1cc(/C=C/C(=O)c2c(C)nc3ccccc3c2/C=C/c2ccccc2)cc(OC)c1OC`, the growth is -27.3% (active) in assay [1]; 11.6% in [2]; 7.55% (active) in assay [3]; 40.8% in [4]; 59.3% in assay [5]; 2.87% (active) in [6]. Also, the growth is -35.9% (active) in assay [7], 24.7% in [8], 8.09% (active) in assay [9] and 13.3% in assay [10].

On to `CCN1CCN(C(=S)SCC(=O)Nc2nc3ccc(C)cc3s2)CC1`, for which the growth in assay [1] is 94.7%; in [2], 91.9%; in assay [3] it was 95.3%; in [4], 86.2%; in [5], 102%; in assay [6], 72%. For the same molecule, the growth was 106% in assay [7], 112% in assay [8], 103% in [9] and 87.8% in [10].

For the molecule `O=C(Nc1ccc(I)cc1F)c1cc(Cl)ccc1O`, the growth in assay [1] is -29.3% (active); in assay [2] it was 10.1%; in [3] it was 26.1%; in assay [4], 15%; in [5], 4.21% (active); in assay [6], 16.2%. Moreover, the growth in assay [7] is 4.4% (active); in assay [8] it was 5.53% (active); in assay [9], 9.54% (active); in assay [10], -4.67% (active).

Turning to `CC/C=C\C[C@H](O)C/C=C1/C(=O)C=C[C@@H]1C/C=C\CCCC(=O)OCCS(=O)(=O)c1ccccc1`, the growth in assay [1] was 14.6%; in assay [2], 26.3%; in [3] it was 121%; in assay [4], 84.3%; in [5] it was 104%; in [6] it was 100%. Besides, the growth was 20.7% in [7], 36.2% in [8], 75.2% in [9] and 18.3% in [10].

With `COc1ccc(-c2c(-c3ccc(OC)c(O)c3)cnc3ncnn23)cc1`, the growth was 108% in [1]; 101% in [2]; 103% in assay [3]; 104% in [4]; 110% in assay [5]; 110% in [6]. The growth in assay [7] was 112%; in [8], 104%; in assay [9], 102%; in [10], 103%.

As for `COC(=O)/C(=C\c1c(C)[nH]c2ccccc12)S(=O)(=O)c1ccccc1`, the growth is -45.8% (active) in assay [1]; 4.29% (active) in assay [2]; 33.6% in assay [3]; 53% in assay [4]; 22.6% in assay [5]; -19.8% (active) in assay [7]. Further, the growth in assay [8] is -29.7% (active); in assay [9], 4.6% (active); in assay [10], 17.8%.

On to `N#Cc1c(N)nc2c(c1N)C(c1ccc(F)cc1)c1ccc(N)cc1O2` (centres undefined), for which the growth is 103% in [1]; 97.5% in [2]; 99.1% in [3]; 96.7% in assay [4]; 119% in [5]; 118% in assay [7]. Besides, the growth is 95.6% in [8], 107% in assay [9] and 92.3% in assay [10].

With `CN(C)c1ccc(/C=C/c2ccnc3c(O)cccc23)cc1`, the growth in assay [1] is 1.91% (active); in assay [2], 8.43% (active); in [3], 35.5%; in assay [4], 31.9%; in assay [5] it was 24.7%; in assay [6] it was 11.4%. Besides, the growth in [7] was 29.7%; in [8], 43%; in assay [9] it was 19.5%; in assay [10], 16.9%.

For the molecule `COc1cccc(C(=O)Cn2cc(/C=C(\C#N)S(=O)(=O)c3ccccc3)c3ccccc32)c1`, the growth is 72.2% in assay [1]; 89.3% in [2]; 47.9% in [3]; 95.6% in assay [4]; 85% in assay [5]; 103% in assay [7]. In addition, the growth in [8] was 106%; in [9], 90.6%; in assay [10], 91.6%.

With `N#C/C(=C\c1c(-c2ccccc2)[nH]c2ccccc12)S(=O)(=O)c1ccccc1`, the growth was -43.1% (active) in [1]; 43.3% in assay [2]; 75.1% in assay [3]; 83% in assay [4]; 30.5% in [5]; -27.9% (active) in [7]. Besides, the growth in [8] is 15.9%; in assay [9], 7.91% (active); in assay [10] it was 38.9%.

The values are drawn from PubChem BioAssay (NCI).
